The source of these data is PubChem BioAssay (EPA / NIEHS).

Inconclusive results are not listed. Calls of active or inactive are those of the source. How the source made its calls: active means hit-call score of the fitted dose curve at least 0.9, where 1 is the maximum; inconclusive means response in the unintended direction; inactive means score below 0.9.

Sequence of rat Opioid Receptor, Non-selective Sodium (Na+) Binding, Oprm1 (gene 25601) (P33535 whole entry, looked up): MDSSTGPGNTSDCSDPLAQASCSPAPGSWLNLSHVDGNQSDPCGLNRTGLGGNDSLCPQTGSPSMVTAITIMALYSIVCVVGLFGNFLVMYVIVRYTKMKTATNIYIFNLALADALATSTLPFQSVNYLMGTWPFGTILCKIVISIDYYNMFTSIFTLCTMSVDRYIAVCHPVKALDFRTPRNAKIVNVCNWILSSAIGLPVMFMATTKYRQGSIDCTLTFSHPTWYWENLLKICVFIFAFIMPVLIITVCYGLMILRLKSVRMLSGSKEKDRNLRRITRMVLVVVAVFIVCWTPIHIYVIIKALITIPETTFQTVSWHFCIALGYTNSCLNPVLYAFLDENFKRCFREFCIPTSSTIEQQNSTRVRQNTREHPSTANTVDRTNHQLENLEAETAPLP
Sequence of rat Vasopressin 1 Receptor (V1), Avpr1a (gene 25107) (P30560 whole entry, looked up): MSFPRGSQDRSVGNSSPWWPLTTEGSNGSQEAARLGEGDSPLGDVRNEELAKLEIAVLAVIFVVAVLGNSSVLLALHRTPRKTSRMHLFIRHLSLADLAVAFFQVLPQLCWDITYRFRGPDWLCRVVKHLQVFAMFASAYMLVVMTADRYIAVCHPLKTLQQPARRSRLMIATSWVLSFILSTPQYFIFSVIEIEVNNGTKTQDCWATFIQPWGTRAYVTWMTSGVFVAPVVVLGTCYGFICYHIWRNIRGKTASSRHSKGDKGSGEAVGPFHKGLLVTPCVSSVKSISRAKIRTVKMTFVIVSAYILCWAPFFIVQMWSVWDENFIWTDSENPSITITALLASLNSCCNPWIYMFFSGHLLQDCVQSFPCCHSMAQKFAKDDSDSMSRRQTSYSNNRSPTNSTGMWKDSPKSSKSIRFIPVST

In one test the test system is rat Adrenergic, Alpha 1B Receptor (Adra1B), gene 24173. Nature of the test: NVS_GPCR_rAdra1B: NovaScreen (NVS) G Protein-Coupled Receptor Assay for rat Adrenergic, Alpha 1B Receptor (Adra1B) (AID 2283297). A digest of the protocol: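 Filter-binding radioligand competition on membranes from rat liver, read after 1 h by scintillation counting. Single-concentration duplicate screen at 25 uM, followed by concentration-response on actives, normalised to DMSO.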
Regarding `O=Cc1ccccc1C=O`, the outcome was inactive.

In the case of `Cn1cnc2c1c(=O)[nH]c(=O)n2C`, the outcome was inactive.

With `CC(C)NCC(O)c1ccc(O)c(O)c1` (centres undefined), the compound was classed as inactive.

The next test has as its target rat Opioid Receptor, Non-selective Sodium (Na+) Binding, Oprm1 (gene 25601) (UniProt P33535). The experiment in a line: NVS_GPCR_rOpiate_NonSelectiveNa: NovaScreen (NVS) G Protein-Coupled Receptor Assay for rat Opioid Receptor, Non-selective Sodium (Na+) Binding (AID 2283311). The procedure, abridged: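 Filtration radioligand binding on rat forebrain membrane preparations, read 1.5 h after dosing. Single-concentration 25 µM primary screen in duplicate, followed by singleton concentration series to 50 µM max for actives; DMSO baseline.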
Consider `O=C1OC(c2ccc(O)cc2)(c2ccc(O)cc2)c2ccccc21`, for which the AC50 was 604 nM (active).

Consider `CC(C)(C)c1ccccc1`, for which the compound was called inactive.

In the case of `Cc1ccc(-c2cc(C(F)(F)F)nn2-c2ccc(S(N)(=O)=O)cc2)cc1`, the compound was called inactive.

Turning to `Cc1c(C)c2c(c(C)c1O)CCC(C)(COc1ccc(CC3SC(=O)NC3=O)cc1)O2` (centres undefined), the outcome was inactive.

In the next test the target is rat Vasopressin 1 Receptor (V1), Avpr1a (gene 25107) (UniProt P30560). The experiment in a line: NVS_GPCR_rV1: NovaScreen (NVS) G Protein-Coupled Receptor Assay for rat Vasopressin 1 Receptor (V1) (AID 2283316). A digest of the protocol:
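Concentration-response up to 50 uM for chemicals passing a threshold such as 30% inhibition in an initial duplicate 25 uM screen. Displacement of radioligand from rat liver membranes measured after 1.5 h by filtration and scintillation.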
As to `CC(=O)O`, the compound was called inactive.

As for `CC(C)c1cccc(C(C)C)c1NC(=O)NS(=O)(=O)c1cc(C(C)(C)O)co1`, the compound was called inactive.

Regarding `CO[C@@H]1COCC[C@@H]1N[C@@H]1CC[C@@](C(=O)N2CCc3ncc(C(F)(F)F)cc3C2)(C(C)C)C1`, the compound was called inactive.

For the compound `CCc1cc(C2=C(C(=O)O)N(c3ccccc3C(F)(F)F)S(=O)(=O)c3ccccc32)cc2c1OCO2`, the AC50 is 25000 nM (active).

For the next test, the target named is rat Opioid Receptor, Non-selective Binding, Oprm1 (gene 25601) (UniProt P33535). The experiment in a line: NVS_GPCR_rOpiate_NonSelective: NovaScreen (NVS) G Protein-Coupled Receptor Assay for rat Opioid Receptor, Non-selective Binding (AID 2283318). A digest of the protocol: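 Filter-based radioligand displacement using rat forebrain membrane preparations, measured 1.5 h post-dosing. Single-concentration duplicate screen at 25 uM, follow-up in concentration series; activity taken as signal loss relative to DMSO.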
Sequence of rat Opioid Receptor, Non-selective Binding, Oprm1 (gene 25601) (P33535 whole entry, looked up): as the sequence (P33535 whole entry, looked up) above
As to `O=C1OC(c2ccc(O)cc2)(c2ccc(O)cc2)c2ccccc21`, the AC50 was 872 nM (active).

`CC(=O)O[C@]1(C(C)=O)CC[C@H]2[C@@H]3C=C(Cl)C4=CC(=O)[C@@H]5C[C@@H]5[C@]4(C)[C@H]3CC[C@@]21C`: the AC50 was 353 nM (active).

Turning to `CO[C@@H]1COCC[C@@H]1N[C@@H]1CC[C@@](C(=O)N2CCc3ncc(C(F)(F)F)cc3C2)(C(C)C)C1`, the AC50 was 25000 nM (active).

Broadly, the AC50 is the concentration giving half of the maximal activity seen.
